Active and inactive are the calls of the source.
Experiments:
Albumin (Bos taurus) = Albumin (Bos taurus) (UniProt P02769); test: compounds binding labelled BSA control protein – biochemical, small-molecule microarray, Alexa647 label, 635/667 nm fluorescence, artefact control for SMM control protein annotation, profiling panel (AID 1118); details: BSA-A647 binding, fluorescence 635 nm, higher = more signal;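 note: score merges 667 nm emission intensity and signal-to-noise per printed compound spot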
[1] = probe aXIP binding to arrayed compounds – biochemical, NeuroSMM set, 635/667 nm fluorescence, primary screen (AID 1119); details: small-molecule microarray, higher = more signal, called active from +8 up or from −8 down;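 note: probe is the protein aXip251-270 applied at 1 µg/mL to compound-printed slides; binding of probe to printed compounds measured as 667 nm fluorescence plus signal to noise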
[2] = probe aNOTCH3 binding on compound microarray – biochemical, small-molecule microarray, 635/667 nm fluorescence, primary screen (AID 1120); details: higher = more signal;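 note: probe is a biotin-tagged antibody raised against NOTCH3 rather than NOTCH3 protein; score merges spot fluorescence near 667 nm with spot signal to noise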
[3] = probe aNOTCH2 binding on compound microarray – biochemical, small-molecule microarray, 635/667 nm fluorescence, primary screen (AID 1121); details: higher = more signal;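 note: score merges feature fluorescence read at 667 nm with its signal to noise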
[4] = target: Carbonic anhydrase 2 (Homo sapiens) (UniProt P00918); test: compounds binding carbonic anhydrase 2 – biochemical, small-molecule microarray, Alexa647-labelled CAII, profiling panel (AID 1122); details: CAII-A647 binding fluorescence, higher = more signal
[5] = COS7 lysate on small-molecule microarray, probe aHis, 635 nm (AID 1123); details: COS7 cell lysate, fluorescence, higher = more signal;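 note: z-score combines 667nm fluorescence intensity with signal-to-noise per printed compound spot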
[6] = probe aLAP1 signal on lysate-treated microarray – cell lysate, small-molecule microarray, COS7 lysate, primary screen (AID 1124); details: probe aLAP1, fluorescence, higher = more signal;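 note: lysate comes from COS7 cells expressing LAP1 and is applied at 0.3 µg/mL; score merges spot fluorescence near 667 nm with signal-to-noise over triplicate slides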
Sam68 (KHDRBS1) = test: compounds binding KHDRBS1 protein – biochemical, small-molecule microarray, 635 nm fluorescence, primary screen (AID 1125); details: higher = more signal;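 note: score merges 667 nm channel intensity with signal to noise over triplicate slides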
[7] = test system: Chordin-like protein 2 (CHRDL2); test: compounds binding chordin-like 2 – biochemical, small-molecule microarray, 635 nm fluorescence, primary screen (AID 1126); details: fluorescence 635 nm, higher = more signal;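 note: printed compound slides probed with Chrdl2 protein at 4 µg/mL for 1 h at 4 C; score merges 667 nm emission intensity with signal to noise over three replicate slides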
[8] = target: Concanavalin-A (Canavalia ensiformis) (UniProt P02866); test: compounds binding concanavalin A lectin – biochemical, small-molecule microarray, Alexa647 label, 635 nm, artefact control for SMM control protein annotation, primary screen (AID 1127); details: ConA-A647 binding fluorescence, higher = more signal;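 note: z combines 667 nm emission intensity with signal-to-noise across three replicate slides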
[9] = compounds binding Alexa647 anti-His antibody – biochemical, small-molecule microarray, 635 nm fluorescence, artefact control for SMM control protein annotation, primary screen (AID 1128); details: higher = more signal;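 note: score merges feature fluorescence with signal-to-noise for each printed compound spot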
[10] = test system: Human papillomavirus type 1a E7 protein (residues 1-88); test: HPV1a E7 small-molecule binders, primary screen, biochemical, small-molecule microarray, residues 1-88, 635 nm (AID 1129); details: small-molecule microarray binding, fluorescence 635 nm; higher = more signal
[11] = target: Focal adhesion kinase 1 (Homo sapiens) (UniProt Q05397); test: PTK2 protein binding on printed compound slides – biochemical, small-molecule microarray, 635/667 nm fluorescence, BSA, DTT, primary screen (AID 1130); details: 635 nm fluorescence, higher = more signal;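 note: composite of spot emission at 667 nm and signal to noise over triplicate slides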
[12] = test system: Fibrinogen (Alexa647-labelled); test: Alexa647-fibrinogen binding to printed small molecules – biochemical, small-molecule microarray, 635/667 nm fluorescence, artefact control for SMM control-protein annotation, profiling panel (AID 1131); details: fibrinogen-A647 binding fluorescence, higher = more signal;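 note: z-score merges 667 nm fluorescence with per-spot signal-to-noise over triplicate slides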
[13] = target: Follistatin (Homo sapiens) (UniProt P19883); test: FST protein binding to printed compounds – biochemical, small-molecule microarray, 635/667 nm fluorescence, primary screen (AID 1132); details: 635 nm fluorescence, higher = more signal
[14] = target: Fibroblast growth factor 2 (Homo sapiens) (UniProt P09038); test: basic fibroblast growth factor binding to printed compounds – biochemical, small-molecule microarray, 635/667 nm fluorescence, primary screen (AID 1133); details: FGF2, fluorescence 635/667, higher = more signal
[15] = JC-1 mitochondrial potential readout, lung cancer cells – cell-based, A549, JC-1 fluorescence, basal, 24 h, 100 nL, profiling panel (AID 1138); details: higher = more signal;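 note: A549 lung adenocarcinoma cells under basal conditions with no added stimulus; test concentration not given here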
Lefty1 = Lefty1 protein binding to printed compounds – biochemical, small-molecule microarray, 635/667 nm fluorescence, primary screen (AID 1139); details: fluorescence 635/667, higher = more signal
[16] = test system: wheat germ agglutinin (Triticum aestivum), Alexa647-labelled; test: Alexa647-WGA lectin binding to printed small molecules – biochemical, small-molecule microarray, 635/667 nm fluorescence, artefact control for SMM control-protein annotation, profiling panel (AID 1140); details: WGA-A647 binding, 635 nm fluorescence, higher = more signal;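 note: score merges 667 nm feature emission with signal to noise over triplicate slides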
[17] = target: Luciferin 4-monooxygenase (Photinus pyralis) (UniProt P08659); test: inhibition of purified Photinus pyralis luciferase – biochemical, luminescence, purified enzyme, 2006 set, primary screen (AID 1141); details: purified firefly luciferase, SteadyGlo luminescence, 30 min; higher = more signal, called active from +8 up or from −8 down;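 note: cell-free assay with purified firefly luciferase at 100 ng per well in PBS; test concentration not given here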
Chain of Luciferin 4-monooxygenase (Photinus pyralis) (P08659 whole entry, looked up): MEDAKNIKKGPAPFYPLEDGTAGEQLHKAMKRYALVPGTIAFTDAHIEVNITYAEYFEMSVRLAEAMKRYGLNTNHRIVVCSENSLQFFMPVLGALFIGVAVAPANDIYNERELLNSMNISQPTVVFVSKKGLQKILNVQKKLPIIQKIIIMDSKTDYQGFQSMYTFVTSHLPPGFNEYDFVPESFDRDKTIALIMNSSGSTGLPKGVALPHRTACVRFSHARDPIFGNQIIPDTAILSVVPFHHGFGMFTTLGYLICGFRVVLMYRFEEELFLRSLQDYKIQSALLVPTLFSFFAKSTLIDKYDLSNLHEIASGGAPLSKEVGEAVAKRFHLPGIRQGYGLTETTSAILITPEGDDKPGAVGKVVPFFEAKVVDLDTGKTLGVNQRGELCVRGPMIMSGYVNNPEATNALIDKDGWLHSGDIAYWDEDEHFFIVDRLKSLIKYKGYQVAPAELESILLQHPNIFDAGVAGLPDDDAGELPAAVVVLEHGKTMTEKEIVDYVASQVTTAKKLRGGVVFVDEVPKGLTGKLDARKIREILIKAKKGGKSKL

Chain of Follistatin (Homo sapiens) (P19883 whole entry, looked up): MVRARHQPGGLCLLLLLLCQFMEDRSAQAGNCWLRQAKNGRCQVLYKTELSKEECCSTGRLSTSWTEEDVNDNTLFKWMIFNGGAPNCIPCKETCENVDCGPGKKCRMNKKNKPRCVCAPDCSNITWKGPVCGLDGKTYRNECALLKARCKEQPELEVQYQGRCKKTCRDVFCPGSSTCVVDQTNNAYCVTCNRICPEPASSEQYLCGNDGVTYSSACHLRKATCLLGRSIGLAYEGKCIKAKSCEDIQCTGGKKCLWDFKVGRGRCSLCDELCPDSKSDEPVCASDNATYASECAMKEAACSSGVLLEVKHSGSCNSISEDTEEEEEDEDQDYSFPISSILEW
Chain of Focal adhesion kinase 1 (Homo sapiens) (Q05397 whole entry, looked up): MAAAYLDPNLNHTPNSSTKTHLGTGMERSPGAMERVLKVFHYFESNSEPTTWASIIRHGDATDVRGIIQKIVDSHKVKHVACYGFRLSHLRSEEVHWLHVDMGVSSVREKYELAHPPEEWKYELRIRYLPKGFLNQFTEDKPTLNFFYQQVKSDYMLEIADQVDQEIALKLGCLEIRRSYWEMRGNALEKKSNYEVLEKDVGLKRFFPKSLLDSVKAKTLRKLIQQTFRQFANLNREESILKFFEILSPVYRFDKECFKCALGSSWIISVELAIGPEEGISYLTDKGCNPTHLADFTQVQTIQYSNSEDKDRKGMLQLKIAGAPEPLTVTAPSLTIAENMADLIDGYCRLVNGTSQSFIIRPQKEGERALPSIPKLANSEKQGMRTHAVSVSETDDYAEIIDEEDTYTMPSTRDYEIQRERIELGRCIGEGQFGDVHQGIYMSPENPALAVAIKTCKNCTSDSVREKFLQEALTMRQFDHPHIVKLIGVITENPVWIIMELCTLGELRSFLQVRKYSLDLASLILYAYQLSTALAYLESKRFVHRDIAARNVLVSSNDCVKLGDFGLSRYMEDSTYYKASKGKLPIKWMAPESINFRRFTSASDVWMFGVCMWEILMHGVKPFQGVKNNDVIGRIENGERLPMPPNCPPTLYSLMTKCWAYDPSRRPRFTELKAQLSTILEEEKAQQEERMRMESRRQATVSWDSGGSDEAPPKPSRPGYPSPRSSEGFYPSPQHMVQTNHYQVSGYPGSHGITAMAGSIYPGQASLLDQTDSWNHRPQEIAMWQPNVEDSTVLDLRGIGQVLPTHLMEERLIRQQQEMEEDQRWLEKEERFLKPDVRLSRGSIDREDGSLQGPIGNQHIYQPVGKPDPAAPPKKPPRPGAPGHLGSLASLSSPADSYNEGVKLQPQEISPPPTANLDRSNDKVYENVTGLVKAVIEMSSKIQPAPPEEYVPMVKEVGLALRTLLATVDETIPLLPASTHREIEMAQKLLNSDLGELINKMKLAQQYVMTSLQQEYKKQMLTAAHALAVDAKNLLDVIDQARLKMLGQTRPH
Chain of Concanavalin-A (Canavalia ensiformis) (P02866 whole entry, looked up): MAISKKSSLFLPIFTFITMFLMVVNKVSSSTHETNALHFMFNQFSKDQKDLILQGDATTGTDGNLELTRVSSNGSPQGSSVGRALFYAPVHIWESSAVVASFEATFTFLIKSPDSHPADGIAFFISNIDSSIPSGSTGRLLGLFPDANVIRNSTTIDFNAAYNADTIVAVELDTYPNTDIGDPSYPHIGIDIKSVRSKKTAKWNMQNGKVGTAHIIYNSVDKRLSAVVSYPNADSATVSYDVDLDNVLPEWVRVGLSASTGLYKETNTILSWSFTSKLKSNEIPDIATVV
Chain of Fibroblast growth factor 2 (Homo sapiens) (P09038 whole entry, looked up): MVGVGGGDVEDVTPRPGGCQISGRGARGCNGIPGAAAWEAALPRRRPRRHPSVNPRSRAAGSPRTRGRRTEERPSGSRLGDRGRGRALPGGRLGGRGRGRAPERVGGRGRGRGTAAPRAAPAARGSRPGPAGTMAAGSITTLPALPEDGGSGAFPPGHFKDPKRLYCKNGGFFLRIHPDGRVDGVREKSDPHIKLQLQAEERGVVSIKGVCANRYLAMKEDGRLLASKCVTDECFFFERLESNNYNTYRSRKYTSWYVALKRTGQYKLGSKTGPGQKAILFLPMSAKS
Chain of Albumin (Bos taurus) (P02769 whole entry, looked up): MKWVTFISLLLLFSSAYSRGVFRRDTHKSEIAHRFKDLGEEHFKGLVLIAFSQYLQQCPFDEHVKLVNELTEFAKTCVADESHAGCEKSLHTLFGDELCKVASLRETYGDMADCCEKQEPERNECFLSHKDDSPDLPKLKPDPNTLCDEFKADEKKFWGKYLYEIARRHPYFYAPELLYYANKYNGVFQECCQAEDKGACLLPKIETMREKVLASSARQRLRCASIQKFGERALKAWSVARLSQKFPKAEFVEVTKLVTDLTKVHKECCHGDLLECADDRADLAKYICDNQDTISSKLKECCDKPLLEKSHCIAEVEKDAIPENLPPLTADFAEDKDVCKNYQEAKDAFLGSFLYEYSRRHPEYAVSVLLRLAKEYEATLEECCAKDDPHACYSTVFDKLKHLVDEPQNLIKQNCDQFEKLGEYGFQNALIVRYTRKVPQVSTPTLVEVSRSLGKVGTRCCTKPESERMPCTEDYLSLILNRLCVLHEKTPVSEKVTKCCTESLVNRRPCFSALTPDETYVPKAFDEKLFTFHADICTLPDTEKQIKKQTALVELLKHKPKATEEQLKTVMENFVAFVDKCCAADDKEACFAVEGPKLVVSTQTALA

Structure (SMILES)	composite z-score (Albumin (Bos taurus))	composite Z-score [1]	composite z-score [2]	composite z-score [3]	composite z-score [4]	composite z-score [5]	composite z-score [6]	composite z-score (Sam68 (KHDRBS1))	composite z-score [7]	composite z-score [8]	composite z-score [9]	composite z-score [10]	composite z-score [11]	composite z-score [12]	composite z-score [13]	composite z-score [14]	z-score [15]	composite z-score (Lefty1)	composite z-score [16]	z-score [17]
CCOC(=O)C[C@H]1[C@H](OC(=O)c2ccc(C(=O)c3ccccc3)cc2)[C@@H](NC(=O)Cc2ccc(OC)cc2)c2cc(OCCCO)ccc2N1C(=O)c1ccccc1	0.585	0.324 (inactive)	0.0203	-0.0877	0.188	0.409	-0.0137	0.428	-0.0656	0.278	0.305	0.498	0.15	0.157	-0.17	0.23	1.14	0.162	-0.337	0.449 (inactive)
COc1cc2c(cc1O)C(C)N(Cc1ccc([N+](=O)[O-])o1)CC2 (stereo not given)	0.831	0.0948 (inactive)	0.348	0.0746	0.512	0.68	1.57	1.33	-0.622	1.17	1.63	1.1	0.243	0.824	0.542	0.18	0.275	0.18	0.918	-0.0107 (inactive)
NC(=O)NCC#Cc1ccc2c(c1)[C@]1(C(=O)N2)[C@H](C(=O)NC[C@H](O)c2ccccc2)[C@H]2C(=O)O[C@H](c3ccccc3)[C@H](c3ccccc3)N2[C@@H]1c1ccc(OCCO)cc1	-0.397	0.491 (inactive)	0.233	-0.0449	0.377	0.791	0.587	1.01	-0.0806	0.798	-0.0888	1.05	-0.0193	0.829	1.29	0.177	-0.303	-0.0126	0.915	-1.9 (inactive)
CC(C)(C)N1CC=CC23O[C@@H]4C=CCOC(=O)[C@@H]4[C@H]2C(=O)N(CCCCCCO)[C@@H]3C1=O (stereo not given in full)	0.277	0.395 (inactive)	-0.359	-0.112	0.879	-0.112	0.483	-0.551	-0.677	-0.375	0.184	-0.184	0.527	-1.52	-1.42	-0.877	-0.12	-0.447	0.132	-0.234 (inactive)
N#Cc1ccc(NN2C(C(O)c3ccc(F)cc3)C=CC3C(=O)N(c4ccccc4)C(=O)C32)cc1 (stereo not given)	0.824	0.383 (inactive)	-0.16	-0.138	0.318	2.59	0.905	-0.306	-1.55	0.536	1.57	0.57	0.171	0.797	0.0089	0.866	0.324	-0.577	0.94	0.646 (inactive)
C=CCNC(=O)[C@H]1[C@@H]2C(=O)O[C@@H](c3ccccc3)[C@@H](c3ccccc3)N2[C@@H](c2ccc(O)cc2)[C@]12C(=O)N(C(=O)OCCOC)c1ccccc12	0.299	0.255 (inactive)	-0.091	0.0487	0.385	2.18	0.701	1.17	0.0889	0.745	3.08	1.24	0.484	0.886	0.852	0.198	-0.8	0.31	0.708	-0.109 (inactive)
COc1ccc([Si](C)(C)[C@H]2[C@H](CCO)O[C@@]3(C(=O)N(Cc4cccc(N5C(=O)COc6ccccc65)c4)c4ccccc43)[C@@H]2C)cc1	0.336	0.0953 (inactive)	-0.0343	0.0425	0.338	0.317	0.232	0.297	0.0083	0.567	0.354	-0.0131	-0.0804	0.0563	0.196	-0.032	1.17	-0.236	0.715	-1.17 (inactive)
C[N+](C)(C)CCCC[C@@H]1NC(=O)[C@H]2C[C@@H](C(=O)NCCCCCCN)[C@@H](c3ccc(O)cc3)N2C1=O	0.98	0.289 (inactive)	0.201	0.14	0.685	1.08	-0.186	1.23	-0.117	1.13	3.15	1.13	0.145	0.973	0.835	0.299	0.792	-0.046	1.17	-0.932 (inactive)
C[C@]1(C(=O)NC2CC2)c2ccccc2C(=O)N(Cc2ccccc2)[C@H]1c1ccc(CO)cc1	-1.91	-0.504 (inactive)	-0.337	-0.105	0.168	-0.163	0.11	-0.958	-0.771	-1.21	-1.12	-1.29	0.874	-2.17	-0.271	-0.517	-0.153	-1.5	-1.15	-0.347 (inactive)
CCCCC(O)C1C=CC2C(=O)N(c3ccccc3)C(=O)C2N1Nc1ccc(C(C)C)cc1 (stereo not given)	0.898	-0.535 (inactive)	0.315	-0.0073	0.712	2.85	0.201	1.32	-0.408	1.07	0.236	1.22	0.536	1.01	0.967	-0.138	-0.142	0.451	0.394	-1.46 (inactive)
COC(=O)[C@@]1(Cc2ccc(F)cc2)[C@H]2c3cc(C(=O)N(C)C)n(Cc4cc(F)cc5c4OCOC5)c3C[C@H]2CN1C(=O)c1ccccc1	1.07	-0.199 (inactive)	0.24	0.105	0.376	2.97	0.271	1.33	-0.535	1.04	1.06	1.19	1.5	1	1.04	-0.0284	-0.915	0.444	1.06	-0.724 (inactive)

From PubChem BioAssay
